About 83,000 compounds went through this panel and 20% of them were active in at least one assay; those are over-represented in the sample as a whole.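 Note: values are percent growth. 100 is the growth of untreated cells, values between 100 and 0 indicate rising inhibition; between -100 and 0 indicates cell death.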 Values without a mark were called inactive. Active and inactive are the calls of the source. Rule for the calls: active = growth percent below 10; inactive = the rest.
Key:
Assay in all cases: NCI-60 one-dose screen, 48 h (100 = growth as untreated, 0 = no growth, -100 = all killed)
Settings in all cases: 10 µM unless noted
[1] = system: NCI-H23 lung
[2] = system: NCI-H226 lung
[3] = system: NCI-H322M lung
[4] = system: HOP-62 NSCLC
[5] = system: NCI-H460 lung
[6] = system: HOP-92 NSCLC
[7] = system: A549/ATCC NSCLC
[8] = system: 786-0 renal
[9] = system: COLO 205 colon
[10] = system: DU-145 prostate
[11] = system: K-562 leukemia
[12] = system: MALME-3M melanoma
[13] = system: MDA-MB-231 breast
[14] = system: RXF 393 renal
[15] = system: SF-268 CNS
[16] = system: SF-295 CNS
[17] = system: SF-539 CNS
[18] = system: UACC-257 melanoma
[19] = system: M14 melanoma

SMILES	growth [1]	growth [2]	growth [3]	growth [4]	growth [5]	growth [6]	growth [7]	growth [8]	growth [9]	growth [10]	growth [11]	growth [12]	growth [13]	growth [14]	growth [15]	growth [16]	growth [17]	growth [18]	growth [19]
O=C(c1ccccc1)C(CN1CCCCC1)c1ccccc1 (centres undefined)	91.4%	91.6%	88.3%	68.2%	68.7%	-12.2% (active)	79.9%	1.38% (active)	10.1%	23.2%	0.176% (active)	-3.92% (active)	22.6%	42.4%	58.6%	98.8%	-15.7% (active)	25.6%	-74.3% (active)
COc1cnc2c(c1)C(=O)c1c-2n(CCCNC2=NCCS2)c(=O)c2cc(F)ccc12	6.62% (active)	3.93% (active)	46.6%	11.2%	-43.8% (active)	50.9%	9.29% (active)	-90.5% (active)	22.1%	14.9%	-34.4% (active)	27.8%	51%	35.1%	23.2%	-5.74% (active)	-13.2% (active)	21.8%	5.96% (active)
CCn1cnc(C[C@H](NC(=O)[C@H](CCCCNC(=O)Nc2cc(C(F)(F)F)cc(C(F)(F)F)c2)NC(=O)Nc2cc(C(F)(F)F)cc(C(F)(F)F)c2)C(=O)OC)c1	-65.8% [100 µM] (active)	2.9% [100 µM] (active)	5.23% [100 µM] (active)	-75.3% [100 µM] (active)	-41.1% [100 µM] (active)	-45.4% [100 µM] (active)	-75.3% [100 µM] (active)	-54.3% [100 µM] (active)	-100% [100 µM] (active)	-69.5% [100 µM] (active)	-80.2% [100 µM] (active)	-69.6% [100 µM] (active)	-100% [100 µM] (active)	-47.2% [100 µM] (active)	-53.5% [100 µM] (active)	-97.4% [100 µM] (active)	-66.4% [100 µM] (active)	-59.1% [100 µM] (active)	-97.4% [100 µM] (active)
CCOc1cc(/C=C/C(=O)C(C(=O)/C=C/c2ccc(OC(=O)CNc3nc4ccccc4[nH]3)c(OCC)c2)C(=O)CNc2nc3ccccc3[nH]2)ccc1OC(=O)CNc1nc2ccccc2[nH]1	6.88% (active)	-10.9% (active)	23.2%	10.1%	-27.3% (active)	-13% (active)	7.62% (active)	-47.7% (active)	-41.8% (active)	-24.8% (active)	-26.2% (active)	-35.1% (active)	-16.3% (active)	-71.4% (active)	8.48% (active)	-20.4% (active)	-33.4% (active)	21.1%	-6.17% (active)
CC(=O)[C@H]1CC[C@H]2[C@@H]3C[C@H](C)C4=CC(=O)CC[C@]4(C)[C@H]3C(=O)C[C@]12C	102%	104%	117%	99.1%	107%	85.3%	98.7%	112%	94.3%	112%	106%	109%	108%	103%	96.6%	120%	98.5%	102%	101%
O=C1NCCc2c1noc2-c1ccccc1	99.5%	104%	101%	94.9%	107%	104%	79.7%	96.5%	103%	104%	108%	108%	122%	105%	93.7%	97.8%	94.7%	101%	101%
COc1ccccc1-n1c(-c2ccc(O)cc2C)cn2c3c(=O)[nH]c(=O)n(C)c3nc12	91.6%	92.4%	113%	79.3%	93.1%	49.4%	86.6%	72.2%	102%	112%	98.9%	97.6%	65%	72.4%	86.4%	99.8%	88.8%	82.2%	88.7%
C[C@]12CCC(=O)C=C1CC[C@H]1[C@@H]3C[C@@H](O)[C@](O)(C(=O)CO)[C@@]3(C)C[C@H](O)[C@@]12F	110%	83.1%	128%	101%	93.4%	80.3%	63.1%	111%	103%	92.4%	110%	87%	102%	137%	85.5%	104%	91.9%	82.1%	85.6%
CC1(C)CC2(C)CC(=O)C1C(C(=O)O)C2C(=O)O (centres undefined)	106%	107%	104%	105%	112%	113%	109%	123%	107%	120%	104%	110%	107%	103%	105%	105%	108%	107%	119%
C=C1CC[C@@H]2[C@](C)(COC(C)=O)[C@H](OC(C)=O)CC[C@@]2(C)[C@@H]1CC(NCc1ccccc1)C1=CCOC1=O (some centres undefined)	57.4%	11.4%	77%	89%	48.4%	41.7%	49.2%	71.4%	45.6%	67.2%	24.7%	77.1%	64.7%	74.3%	62.1%	63.9%	79.5%	32.8%	42.1%
C[C@H](C(=O)N[C@@H](Cc1ccc(-c2ccccc2)cc1)C(=O)NC1CC(C)(C)N(C)C(C)(C)C1)c1ccc(-c2ccccc2)c(F)c1	-71% (active)	-49.1% (active)	-62.3% (active)	-73.5% (active)	-75.8% (active)	-75.5% (active)	-79.1% (active)	-91.3% (active)	-69.6% (active)	-83.1% (active)	-56.9% (active)	-71.5% (active)	-68.5% (active)	-73.2% (active)	-70.9% (active)	-66% (active)	-79.5% (active)	-66.2% (active)	-82.6% (active)
COc1cc(/C=C/C(=O)CC(=O)/C=C/c2ccc(OC(=O)C3C4CC5CC(C4)CC3C5)c(OC)c2)ccc1OC(=O)C1C2CC3CC(C2)CC1C3 (centres undefined)	104%	123%	92.9%	99.1%	120%	65.5%	102%	104%	110%	120%	95.1%	78.4%	116%	110%	104%	98.9%	108%	102%	105%
C[C@H](C(=O)N[C@@H](Cc1ccc(-c2ccccc2)cc1)C(=O)NC1CC(C)(C)NC(C)(C)C1)c1ccc(-c2ccccc2)c(F)c1	-42% (active)	-26.7% (active)	-34% (active)	-67.4% (active)	-76.4% (active)	-69.7% (active)	-76.9% (active)	-88.6% (active)	-81.8% (active)	-89.3% (active)	-53.7% (active)	-77.4% (active)	-53.6% (active)	-55.6% (active)	-58.1% (active)	-54.5% (active)	-78.6% (active)	-62.9% (active)	-79.2% (active)
COc1ccccc1NC(=O)c1sc2nc3c(cc2c1N)C(=O)CCC3	66.7%	76.2%	59.7%	100%	19.3%	37.5%	34.2%	89.1%	26.4%	86.6%	41.5%	58.2%	57.5%	77%	102%	25.7%	66.2%	58.5%	47.1%
O=C1/C=C/[C@@H](O)[C@@H]2C[C@@H](O)C[C@H]2/C=C/CCC[C@H](CO)O1	13.5%	-63.4% (active)	41.7%	43.6%	45.1%	58.3%	31.3%	-59.6% (active)	-71.6% (active)	92.9%	46.8%	7.5% (active)	3.23% (active)	-29.9% (active)	20.6%	23.9%	34.8%	29.9%	11.6%
CC1=C([Se]CC(OC(=O)[C@@H](CSSC(C)(C)C)NC(=O)C(C)(C)C)C(=O)NCCCCCC(=O)OCc2ccccc2)C(=O)c2ccccc2C1=O (some centres undefined)	-30.2% (active)	3.19% (active)	-22.6% (active)	-95% (active)	1.81% (active)	-35.9% (active)	1.31% (active)	-55.6% (active)	40.4%	13.3%	7.91% (active)	-39.1% (active)	-15.3% (active)	-33.5% (active)	7.11% (active)	-27.8% (active)	-69.4% (active)	-20.8% (active)	-32.5% (active)

Source: PubChem BioAssay (NCI)
